In PubChem BioAssay AID720597 (Broad Institute, 2013):
Results with a measured potency or affinity are listed apart. Values without a mark were called inactive.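 Rule for the calls: active = fitted half-maximal dose no more than twice the top valid tested dose, for compounds that lower signal; inconclusive = fit invalid, or curve flat with activity between -70 and -30; inactive = potency past limit, curve flat within ±30, or signal increasing.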

These molecules were tested against NAD-dependent protein deacylase sirtuin-5, mitochondrial (Homo sapiens) (UniProt Q9NXA8) (assay: SIRT5 deacylase inhibitors, dose response, biochemical, fluorescence imaging, cherry-pick, set 6 (AID 720597;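 note: lower AMC signal can also come from blocking the trypsin step; 0% = median of neutral control wells and -100% = median of positive control wells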)). Conditions: Purified SirT5, succinyl-peptide-AMC/trypsin fluorescence; series mostly up to 15 µM; activity change, negative = inhibition: at the top concentration.
NAD-dependent protein deacylase sirtuin-5, mitochondrial (Homo sapiens), sequence (Q9NXA8 whole entry, looked up): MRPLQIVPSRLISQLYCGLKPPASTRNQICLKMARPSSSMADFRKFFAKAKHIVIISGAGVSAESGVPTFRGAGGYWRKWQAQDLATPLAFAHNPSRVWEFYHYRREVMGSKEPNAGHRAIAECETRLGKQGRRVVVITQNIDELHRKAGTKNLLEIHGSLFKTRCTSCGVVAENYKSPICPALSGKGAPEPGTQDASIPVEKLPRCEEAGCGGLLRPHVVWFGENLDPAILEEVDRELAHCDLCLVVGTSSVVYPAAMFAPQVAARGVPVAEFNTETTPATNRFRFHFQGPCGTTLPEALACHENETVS

| Structure (SMILES) | activity change, negative = inhibition [%] |
| --- | --- |
| CCC(=O)N(C)C[C@@H]1[C@@H](c2ccc(-c3ccccc3F)cc2)[C@H](CO)N1C(C)=O | -1.46 |
| Cc1noc(C)c1NC(=O)N[C@@H]1C=C[C@@H](CC(=O)Nc2ccccc2)O[C@H]1CO | 12.1 |
| CCS(=O)(=O)N1CC2(C1)CN(S(=O)(=O)c1cn(C)cn1)[C@@H](CO)c1[nH]c3cc(OC)ccc3c12 | 19.2 |
| O=C(N[C@H]1C=C[C@H](CC(=O)N2CCOCC2)O[C@H]1CO)c1ccccn1 | 7.46 |
| CN(C)CC#Cc1ccc([C@@H]2[C@@H](CO)N3CCCCN(C(=O)CN(C)C)C[C@H]23)cc1 | -9.95 |
| Cc1cccc(-c2ccc([C@@H]3[C@@H](CO)N4C(=O)CN(S(=O)(=O)c5cccc(F)c5)C[C@@H]34)cc2)c1 | 5.16 |
| C[C@H]1CN([C@@H](C)CO)S(=O)(=O)c2ccc(-c3cncnc3)cc2O[C@H]1CN(C)Cc1ccccn1 | 6.87 |
| C[C@H]1CN([C@@H](C)CO)S(=O)(=O)c2ccc(C3=CCCCC3)cc2O[C@@H]1CN(C)S(=O)(=O)c1ccc(F)cc1 | -13 |
| Cc1noc(C)c1NC(=O)Nc1cccc2c1O[C@H](CN(C)Cc1ccc(Oc3ccccc3)cc1)[C@@H](C)CN([C@H](C)CO)C2=O | 4.82 |
| C[C@@H]1CN([C@@H](C)CO)S(=O)(=O)c2ccc(/C=C/c3ccccc3)cc2O[C@@H]1CN(C)C(=O)NC1CCCCC1 | -4.81 |
| C[C@H](CO)N1C[C@H](C)[C@@H](CN(C)C(=O)NC2CCCCC2)Oc2cc(C#Cc3ccc(F)cc3)ccc2S1(=O)=O | -9.23 |
